Assay results as given in PubChem BioAssay AID1987 (The Scripps Research Institute Molecular Screening Center, 2009).
Where “and” joins values, the source holds several entries; their conditions need not be identical. Identical values can stand only once. The campaign covered roughly 320,000 compounds. About 560 (0.17%) were called active.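 How the source made its calls: active means inhibition above the campaign's mean inhibition across all tested compounds plus 3 SD (cut at about 9.5% in these data); inactive means the rest.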 The sample as a whole holds a higher share of actives than the screen did.

target: Serine/threonine-protein phosphatase 5 (Homo sapiens) (UniProt P53041); test: PP5 phosphatase inhibitors, primary screen, biochemical, fluorescence (AID 1987); details: purified PP5c, OMFP substrate fluorescence; at 6.7 µM; stronger effect = higher value;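 further: 0% = DMSO only and 100% = 100 µM cantharidin control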
Sequence (P53041 whole entry, looked up): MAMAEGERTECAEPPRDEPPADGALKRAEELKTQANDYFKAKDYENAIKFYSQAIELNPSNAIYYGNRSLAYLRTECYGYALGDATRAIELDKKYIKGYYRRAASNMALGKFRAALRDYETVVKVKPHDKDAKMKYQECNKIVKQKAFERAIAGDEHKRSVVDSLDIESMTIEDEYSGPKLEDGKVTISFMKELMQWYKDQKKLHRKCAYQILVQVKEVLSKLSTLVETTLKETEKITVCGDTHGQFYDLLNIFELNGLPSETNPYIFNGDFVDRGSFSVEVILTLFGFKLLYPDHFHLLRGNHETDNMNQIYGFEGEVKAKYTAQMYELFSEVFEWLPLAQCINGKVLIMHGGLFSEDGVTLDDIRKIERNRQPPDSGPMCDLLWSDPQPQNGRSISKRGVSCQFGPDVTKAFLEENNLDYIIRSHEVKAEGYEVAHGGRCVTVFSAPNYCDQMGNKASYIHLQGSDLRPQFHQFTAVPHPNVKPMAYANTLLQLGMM

inhibition, inactive:
CC(C)OC(=O)c1sc2nc3c(cc2c1N)C(=O)CCC3 -4.25%, COc1ccc(-n2nnnc2SCc2nc(N)nc(N3CCOCC3)n2)cc1 0.58%, CC1(C)CC(=O)C=C(NCCCN2CCCC2=O)C1 -3.07%, C=CCN1CCN(C(=O)CCCc2ccccc2)CC1 2.37%, O=C(C1=C[C@H](C2CC2)C[C@H](OCc2ccc(CO)cc2)O1)N1CCN(Cc2ccccc2)CC1 1.72%, O=C(O)C1CCC(CNS(=O)(=O)c2ccc(Br)cc2)CC1 (stereo not drawn) -2.97%, O=C(N=C1SC2CS(=O)(=O)CC2N1c1cc(Cl)ccc1Cl)C1CC1 (stereo not drawn) -1.21%, COc1ccc(CCNC(=S)NC(=O)/C=C/c2ccc(C)cc2)cc1OC 1.62%, CCNc1nc(NC(C)C)nc(N2CC(=O)N(CC(=O)OCC)C2=N)n1 -0.1%, O=c1[nH]c(-c2ccccc2)c(-c2ccccc2)[nH]1 0.4%, COCCOC1CCN(C(=O)c2ccc(OC)c(OC3CCN(C(C)C)CC3)c2)CC1 0.82%, COc1ccc(/C=C2\SC(=S)N(CCCC(=O)NC3CCCC3)C2=O)cc1OC -4.92%, COc1cc(OC)cc(-c2cc3nc(C4CCN(C(=O)OC(C)(C)C)CC4)cc(=O)n3[nH]2)c1 -0.26%, C[C@H](NC(=O)c1[nH]cnc1C(=O)Nc1nccs1)c1ccccc1 1.13%, O=C(OCc1cn(-c2ccc(Cl)c(Cl)c2)nn1)c1ccccc1Cl 1.67%, COc1ccc(CNC(=O)C2(CC3CC(c4ccccc4)=NO3)CCN(C(=O)c3cccc(O)c3)CC2)cc1 (stereo not drawn) 0.71%, COc1ccccc1C(=O)NCCC(=O)N(C)Cc1cccnc1 0.46%, NCCCC[C@@H]1NC(=O)[C@H](CCC(=O)O)NC(=O)c2cc([N+](=O)[O-])cc(I)c2NCC[C@@H](C(N)=O)NC1=O 4.27%, Cc1ccc(Cn2c(C)c3cnn(CC(=O)NCc4ccccn4)c(=O)c3c2C)cc1 -1.29%, O=C1C=C(c2cccc(Br)c2)C[C@@H](c2ccc(F)cc2)C1 2.74%, O=C(CN(CC1CCCO1)C(=O)CNS(=O)(=O)c1ccc(Cl)cc1)NCc1ccccc1 (stereo not drawn) -1.95%, CC1CCCCC1NC(=O)C1CCCN1S(=O)(=O)c1cccc2nsnc12 (stereo not drawn) -5.55%, CCN(C(=O)COc1ccc(C(=O)c2ccccc2)cc1)c1ccccc1 0.04%, CN(CC(=O)NCc1ccc(Cl)cc1)S(=O)(=O)c1cccs1 3.27%, CC(C)(C)C(=O)Nc1c(Br)c(C2CC2)nn1-c1ccccc1 0.27%, O=S1(=O)N=C(N(CCO)/N=C/c2ccccc2F)c2ccccc21 -2.75%, Nc1nc(SCC(=O)NN(c2ccccc2)c2ccccc2)n[nH]1 -0.37%, CN(CC(=O)Nc1ccccc1Cl)C(=O)COc1cccc2c1OC(C)(C)C2 1.31%, Cc1ccc(Cl)cc1NC(=O)CN1CCN(S(=O)(=O)N2CCOCC2)CC1 0.83%, O=C(Nc1ccccc1F)C1C2C=CC3(O2)C1C(=O)N(c1cccnc1)C3C(=O)NC1CCCCC1 (stereo not drawn) 2.73%, CCn1nnc(NC(=O)c2cc(Cl)c(OC)c(Cl)c2)n1 0.92%, CCCN(CCC)S(=O)(=O)c1ccc(C(=O)N2CC3CCC(CC3)C2)cc1 2.42%, Cc1ccc(S(=O)(=O)N(c2cccc(C)c2)C2CCS(=O)(=O)C2)cc1 (stereo not drawn) 0.29%, CC(NC(=O)c1cc2cc(Cl)ccc2oc1=N)c1ccccc1 (stereo not drawn) 2.37%, N#Cc1c(-c2ccccc2)cc(-c2ccccc2)nc1SCC(=O)O -0.23%, Cc1ccc(-n2nc(-c3ccco3)cc2C(=O)NCc2cccnc2)cc1 2.97%, CCOc1cnc(-c2c(-c3ccccc3Cl)noc2C)o1 3.98%, CCN(CC(=O)NC1CCS(=O)(=O)C1)c1nc(-c2cccnc2)nc2ccccc12 (stereo not drawn) -1.12%, Cc1ccc(N2CC(C(=O)N3CCC4(CC3)CC(=O)c3ccccc3O4)CC2=O)cc1C (stereo not drawn) -1.86%, COC(=O)C1(C)CC1(c1ccccc1)c1ccccc1 (stereo not drawn) 3.86%, CC(=O)NCc1ccc(S(=O)(=O)NC2CCN(Cc3ccccc3)CC2)cc1 2.13%, CC1Cc2cc(/C(O)=C3\C(=O)C(=O)N(Cc4cccnc4)C3c3ccccc3F)ccc2O1 (stereo not drawn) -0.96%, CC(C)COC(=O)c1ccc(NC(=O)C2C3C=CC(C3)C2C(=O)O)cc1 (stereo not drawn) 1.86%, CCOC(=O)c1sc(N(Cc2ccccc2)C(=O)CN2C(=O)CN(C)C2=O)nc1C -1.26%, COC(=O)CCCC1=CC2=CC(=O)C(C)(OC(=O)c3cccs3)C(=O)C2=CN1CC1CC1 (stereo not drawn) 5.3%, Cc1nnc(SCc2cc(=O)[nH]c(N3CCN(Cc4ccccc4)CC3)n2)s1 1.51%, Cc1cccc(N(C)C(=O)CN2C(=O)COc3ccc(S(=O)(=O)N4CCCCCC4)cc32)c1 5.32%, Cn1c(=O)c2sccc2n(Cc2ccc(Br)cc2)c1=O 3.16%, CCCCN(C(=O)c1ccc(OC(F)(F)F)cc1)c1c(N)n(CCC)c(=O)[nH]c1=O 2.07%, CC(C)C[C@H](NC(=O)C1CC(=O)N(c2ccc3c(c2)OCCO3)C1)C(=O)NC1CCCC1 (stereo partly drawn) -0.77%, CCCn1c(C)cc(/C=C(\C#N)C(=O)OCC(=O)Nc2cc(OC)c(OC)c(OC)c2)c1C 0.54%, COCCNC(=O)c1ccc2c(c1)ncn2-c1ccc(C)c(Cl)c1 -2.87%, O=Cc1c(Nc2ccccc2Cl)nc2ccccn2c1=O -0.13%, COCCN(C(=O)COC(=O)Cc1cccc(OC)c1)c1c(N)n(Cc2ccccc2)c(=O)[nH]c1=O -0.76%, NNC(=O)c1oc2nc(-c3ccccc3)cc(-c3ccco3)c2c1N -0.37%, c1ccc(C[C@H]2CNCCN2CCC23CC4CC(CC(C4)C2)C3)cc1 1.23%, Cc1c(CCC(=O)N[C@@H](CC(C)C)C(=O)O)c(=O)oc2c(C)c3oc4c(c3cc12)CCCC4 -1.14%, CC(=O)c1c(C)[nH]c(C(=O)Nc2cc(S(=O)(=O)N(C)C)ccc2C)c1C 3.8%, O=C1[C@H]2[C@@H](c3ccc(Cl)cc3)N3C(=O)N(c4cccc(F)c4)C(=O)[C@@]3(Cc3ccccc3)[C@H]2C(=O)N1C1CCCCC1 2.69%, COc1ccc(NC(=O)CCCC(=O)c2ccccc2)cc1 0.28%, O=C1Oc2ccccc2C(=O)/C1=C/c1ccccc1O 4.64%, O=C(O)c1cccc2c1C(=O)N(C1CCCCC1)C2 1.97%, CCOC(=O)N1CCN(Cc2oc(CO)cc(=O)c2O)CC1 3.28%, Cc1nc(CNS(=O)(=O)c2cc([N+](=O)[O-])ccc2C)cs1 -0.47%, CC(C)(C)N1C(=O)[C@H]2[C@@H](c3ccc(Br)cc3)N3C(=O)N(c4cccc(Cl)c4)C(=O)[C@@]3(C)[C@H]2C1=O 5.22%, Cc1cccn2cc(-c3cccc(S(=O)(=O)N4CCCCC4)c3)nc12 0.22%, COc1ccc(/C=C2\SC(=S)N(CCC(=O)Nc3cccc(C(=O)O)c3)C2=O)cc1OC 0.86%, Cc1noc(C)c1C(=O)N(CC(=O)NC1CCCC1)Cc1ccccc1F 0.94%, COc1ccc(NC(=O)CSc2nncc(=O)n2N)cc1OC 2.92%, Cn1c(CC(=O)Nc2ccc(F)cc2)nnc1SCC(=O)NC1CCCCC1 1.34%, Cc1ccc(NC2=NC(c3ccccc3)n3c(nc(C)cc3=O)N2)cc1 (stereo not drawn) 0.48%, Cc1cc(C(=O)COc2ccc(Br)cc2F)c(C)n1C1CC1 -1.78%, CSCC[C@H](NC(=O)N1CCn2c1nc1ccccc12)C(=O)NCc1ccc2c(c1)OCO2 -0.3%, COc1cccc(OCc2nnc3n2N=C(c2ccccc2)C(CC(=O)O)S3)c1 (stereo not drawn) -0.47%, O=C(O)CCc1nc2cc(Cl)ccc2n(Cc2ccccc2)c1=O -2.07%, CN1CC(=O)N=C1N 2.26% and -0.51%, CC1(c2cccc([N+](=O)[O-])c2)CC(C)(C)N(C(=O)c2ccccc2)c2ccccc21 (stereo not drawn) 3.32%, CC1CCCC(C)N1C(=O)COC(=O)COc1ccccc1C#N (stereo not drawn) -0.87%, O=C(Nc1ccccc1)C1CC(=O)n2c(nc3ccccc32)N1 (stereo not drawn) -0.67%, O=C(CCn1nnnc1CN1CCOCC1)N1CCC(c2ccccc2Cl)C1 (stereo not drawn) 0.07%, CCCCN(CCCC)CCCNC(=O)CN1C(=O)COc2ccc(S(=O)(=O)N3CCC(C)CC3)cc21 -1.56%, COc1cc(C(=O)Nn2c(O)c(C3=c4ccccc4=NC3=O)sc2=S)ccc1O -1.88%, Cc1cccc(NC(=O)c2cccc(C(=O)Nc3cccc(C)c3C)n2)c1C -0.92%, COCC1CCN(C(=O)c2ccc3oc(Cc4ccccc4)nc3c2)C1 (stereo not drawn) 2.88%, Cn1c(Cc2cccc3ccccc23)nnc1SCC(=O)N1CCN(c2cccc(Cl)c2)CC1 3.02%, CC(C)(C)NC(=O)c1cccc(NC(=O)Cc2ccc(Br)cc2)c1 3.17%

inhibition, active:
CNC(=S)NNC(=O)c1oc2nc(-c3ccccc3)cc(-c3ccco3)c2c1N 15%, COc1cc(/C=C2/SC(=S)N(Cc3ccccc3)C2=O)cc(OC)c1O 10.8%, O=C(O)c1n[nH]nc1-c1ccccc1 50.7%, Cc1sc(NC(=O)C2C3CCC(O3)C2C(=O)O)c(C(=O)OC(C)C)c1-c1ccc(Cl)cc1 (stereo not drawn) 15.1%, CC(C)OC(=O)c1cc(NC(=O)C2C3CCC(O3)C2C(=O)O)cc(C(=O)OC(C)C)c1 (stereo not drawn) 55.6%, O=C(C1=C[C@H](c2ccc(C(F)(F)F)cc2)C[C@H](OCc2ccc(CO)cc2)O1)N1CCN(Cc2ccccc2)CC1 9.64%, CCC(=C/c1sc2ccc3ccccc3c2[n+]1C)/C=C1\Sc2ccc3ccccc3c2N1C 13%
